About 83,000 compounds went through this panel and 20% of them were active in at least one assay; those are over-represented in the sample as a whole.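 Activity criterion: percent growth below 10, measured after cells in 96-well plates were exposed to a single compound concentration for 48 hours.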 Values without a mark were called inactive. Calls of active or inactive are those of the source.

The experiment relates to A498 renal. The experiment is described as follows: NCI-60 one-dose screen, 48 h (100 = growth as untreated, 0 = no growth, -100 = all killed). As to conditions: 10 µM unless noted. Here is the method:
Growth inhibition of the A498 human tumor cell line is measured as a screen for anti-cancer activity. Cells are grown in 96 well plates and exposed to the test compound for 48 hours. Compounds are tested at a single concentration, which is 10^-5 M for most compounds. The reported endpoint is percent growth (GI% or GIPRCNT), where numbers from 0 - 100% represent growth inhibition, and numbers from -100% - 0 represent cell death. For example, a value of 40 represents 60% growth inhibition. A value of 0 means no net growth occurred over the course of the experiment. A value of -40 indicates 40% of cells at the beginning of the experiment died by the end of the experiment. A value of -100 means all cells are dead at the end of the experiment.
NCI-60 Human Tumor Cell Lines Screen was performed using the standard one-dose NCI protocol, which is described in more detail at https://dtp.cancer.gov/discovery_development/nci-60/default.htm.
Compounds with GIPRCNT values below 10 were considered active. Activity score was based on GIPRCNT using the following formula: […]
Score is 0 for GIPRCNT values of 100 or above, 50 for GIPRCNT values of 0, and 100 for GIPRCNT values of -100.
Take `O=C(Nc1ccc(-c2nc3cc4ccccc4cc3[nH]2)cc1)c1cccc(Br)c1`: the growth is 68.5%. As for `O=C(/C=C/c1ccc(C(F)(F)F)cc1)c1ccc(Nc2nc(NCCO)nc(N3CCOCC3)n2)cc1`, the growth is 98%. For `CC1=CCC(OC(=O)C(C)(C)CCC(O)(C(=O)OC2(C(C)C)CCC3(C)OC3C2)C(C)C)(C(C)C)CC1` (stereo not given) the value was -83.1% (active); for `O=c1c2cccc(F)c2sc2c(N3CCNCC3)nc3ccccc3c12`, 48.5%. Regarding `O=C(Nc1ccccc1O)c1ccc(Oc2cccc(C(=O)Nc3ccccc3O)c2)cc1`, the growth is 20.5%. The figure for `O=C(Nc1ccc(C23CC4CC(CC(c5ccccc5)(C4)C2)C3)cc1)c1cccs1` is 65.4%. The figure for `O=c1oc2ccc(Cl)cc2c(=O)n1-c1cc(C(F)(F)F)cc(C(F)(F)F)c1` is -68.8% (active). `COc1cc(C(=O)O/N=C(\N)Cc2cccc3ccccc23)cc(OC)c1OC`: the growth is 44.6%. For `COc1ccc(-c2nc(N3CCN(C(=O)C4CCCCC4)CC3)c3c4c(sc3n2)CCCC4)cc1` the value was 57.1%; for `COc1ccc(OC)c(NC(=O)/C(C#N)=C/c2ccco2)c1`, 101%. On to `CC[C@@H](C)[C@H](NC(=O)Cn1cc(CNC(=O)[C@@H](NC(=O)OCc2ccccc2)C(C)C)nn1)C(=O)O`, for which the growth is 98.9%. The figure for `CN(O)c1nc(N(C)O)nc(N2CCOCC2)n1` is 89.6%; for `O=c1oc2ccc(I)cc2c(=O)n1-c1ccc(Cl)cc1F` it is -68.3% (active). For `O=C(Nc1ccc(N2CCNCC2)cc1)c1[nH]ncc1Nc1ncnc2sc3c(c12)CCC3` the value was 16.9%; for `O=C(Nc1ccccc1O)c1ccc(-c2ccc(Cl)cc2Cl)o1`, 86.4%. For the compound `Clc1ccc(COc2ccc(Nc3ncnc4onc(-c5ccccc5)c34)cc2)cc1`, the growth was 69.2%.

Regarding `CCOc1c(Br)cc(C2C(C(=O)OC)=CN(C)C=C2C(=O)OC)cc1OC`, the growth is 99%. On to `COCCN(C(=O)Cc1cccs1)C(C(=O)NCc1ccc(OC)cc1)c1ccc(C(C)C)cc1` (stereo not given), for which the growth was 77.1%.

In the case of `O=c1oc2ccc(F)cc2c(=O)n1-c1ccc(F)cc1F`, the growth is -30.5% (active). For `COc1ccc(Cn2cc(Cn3cc(C=C4C(=O)NC(=O)NC4=O)c4ccccc43)nn2)cc1` the value was 22.2%; for `COC(=O)/C(CCC=C(C)C)=C1\[C@@H](OC(C)=O)C[C@@]2(C)[C@H]1C[C@@H](O)[C@H]1[C@@]3(C)CC[C@H](NCc4ccccc4)[C@@H](C)[C@@H]3CC[C@@]12C`, 98.1%; for `Nc1ccc(-n2c(=O)oc3ccc(Cl)cc3c2=O)c(Cl)c1`, -67% (active). The figure for `O=c1c(-c2nc3ccccc3[nH]2)cc2ccccc2n1Cc1cn(Cc2ccccc2Cl)nn1` is 67%; for `COc1cc(NC(=O)CCSc2nc3ccccc3c(=O)n2Cc2ccccc2)cc(OC)c1OC` it is 64.6%. The figure for `COc1cc(/C=C2\CN(C)C/C(=C\c3cc(CN4CCCCC4)c(O)c(OC)c3)C2=O)cc(CN2CCCCC2)c1O` is 71.1%; for `COc1ccc(C(=O)C2CC2c2ccc(Cl)cc2)cc1` (stereo not given) it is 114%; for `CCOc1ccc(-c2nonc2NC(=O)c2cccc(C)c2)cc1OCC` it is 39.4%. With `c1ccc2cc3c(Nc4ccc(N5CCOCC5)cc4)ccnc3cc2c1`, the growth was 77.6%. For `CC1(C)CC2(C)OC2C2(C1)N=NC(=Nc1ccccc1)O2` (stereo not given) the value was 125%; for `O=C(Nc1ccc(Cl)cc1F)c1cc(I)ccc1O`, -28.2% (active). The figure for `O=C(c1nc2ccccc2[nH]1)C1C(c2ccc(F)cc2)C2CC3CCCCC3N2[C@@]12C(=O)Nc1ccc(Cl)cc12` (stereo not given in full) is 39.8%; for `COc1ccc(/C=C/C(=O)c2ccc(Nc3nc(NCCO)nc(Nc4ccc(Cl)cc4)n3)cc2)cc1` it is 69.2%. As to `CCOc1cccc(/C=N/NC(=O)C(=O)Nc2cccc(C(F)(F)F)c2)c1O`, the growth is 55.9%.

For `CC1=C(C(=O)OCC2CCN(C(=O)OC(C)(C)C)CC2)[C@H](c2cccc(C#N)c2)C2=C(CC(C)(C)CC2=O)N1`, the growth is 68.3%. Turning to `CNCCNc1nc2ccccc2c2c(=O)c3cccc(OC)c3sc12`, the growth was 3.67% (active).

Regarding `COC(=O)/C(=C\c1c(-c2ccccc2)[nH]c2ccccc12)S(C)(=O)=O`, the growth is 29%.

In the case of `O=C(NC1CCCCC1)C(c1cccs1)N(CCc1ccccc1)C(=O)c1ccco1` (stereo not given), the growth was 93%. For `CC(=O)n1cc(-c2c[nH]c3ccccc23)c(-c2ccc(Cl)cc2)n1` the value was 71.6%. The figure for `COc1ccc(-c2cn3c(C(=O)Nc4ccccc4Cl)c(-c4ccccc4)c4c3n2CCCC4)cc1` is 74.9%. The figure for `O=C1c2cc(Cl)ccc2Oc2cc([N+](=O)[O-])ccc2N1c1ccc(F)cc1F` is 91.3%.

The record behind these values is PubChem BioAssay (NCI).
